Test results published in PubChem BioAssay AID1479146 (National Center for Advancing Translational Sciences (NCATS), 2020).
Inconclusive results are not listed. A number with no mark means an inactive call. Activity calls are given as the source filed them. Calls follow the shape of the full dose curve.

Assay: Confirmatory qHTS for Huh7 cytotoxicity: counterscreen for inhibitors of MERS-S pseudo-typed particle cell entry
Details: viability; series mostly up to 57.1 µM; activity change, negative = cytotoxicity: at the top concentration

| SMILES | Potency | activity change, negative = cytotoxicity [%] |
| --- | --- | --- |
| CCN1CCN(Cc2ccc(Nc3ncc(F)c(-c4cc(F)c5nc(C)n(C(C)C)c5c4)n3)nc2)CC1 | 8.57 µM (active) | – |
| O=c1ccc2ccccc2o1 | – | 0 |
| CC(C)(C)NC(=O)[C@H]1CC[C@H]2[C@@H]3CC[C@H]4NC(=O)C=C[C@]4(C)[C@H]3CC[C@]12C | – | -4.87 |
| CCN(CC)CCNC(=O)c1c(C)[nH]c(/C=C2\C(=O)Nc3ccc(F)cc32)c1C | 27.1 µM (active) | – |
| COc1cccc2c1C(=O)c1c(O)c3c(c(O)c1C2=O)C[C@@](O)(C(=O)CO)C[C@@H]3O[C@H]1C[C@H](N)[C@@H](O)[C@H](C)O1 | 2.15 µM (active) | – |
| Cc1cc(-n2c(=O)[nH]c(=O)n(C)c2=O)ccc1Oc1ccc(S(=O)(=O)C(F)(F)F)cc1 | – | -28 |
| C[n+]1c2cc(N)ccc2cc2ccc(N)cc21 (tested in a mixture with another compound) | 3.83 µM (active) | – |
| COc1cccc2c1C(=O)c1c(O)c3c(c(O)c1C2=O)C[C@@](O)(C(C)=O)C[C@@H]3O[C@H]1C[C@H](N)[C@H](O)[C@H](C)O1 | 6.07 µM (active) | – |
| O=C1c2c(O)ccc(O)c2C(=O)c2c(NCCNCCO)ccc(NCCNCCO)c21 | 17.1 µM (active) | – |
| CCCCc1oc2ccccc2c1C(=O)c1cc(I)c(OCCN(CC)CC)c(I)c1 | – | -7.39 |
| Cc1nnc(C(=O)NC(C)(C)c2nc(C(=O)NCc3ccc(F)cc3)c(O)c(=O)n2C)o1 | – | 0 |
| CC(=O)N1CCN(c2ccc(OC[C@H]3CO[C@](Cn4ccnc4)(c4ccc(Cl)cc4Cl)O3)cc2)CC1 | – | -7.77 |
| COc1cccc2c1C(=O)c1c(O)c3c(c(O)c1C2=O)C[C@@](O)(C(=O)CO)CC3OC1CC(N2CCOC(OC)C2)C(O)C(C)O1 (some centres not stated) | 0.136 µM (active) | – |
| CN(C/C=C/c1ccccc1)Cc1cccc2ccccc12 | – | -7.41 |
| Nc1ccn([C@@H]2O[C@H](CO)[C@@H](O)C2(F)F)c(=O)n1 | – | -18.8 |
| O=C(Nc1ccc([N+](=O)[O-])cc1Cl)c1cc(Cl)ccc1O | 3.83 µM (active) | – |
| CCC(C)(C)C(=O)O[C@H]1C[C@@H](C)C=C2C=C[C@H](C)[C@H](CC[C@@H]3C[C@@H](O)CC(=O)O3)[C@H]21 | – | 0 |
| c1ccc2c(c1)Sc1ccccc1N2CC1CN2CCC1CC2 (configuration not stated) | 30.4 µM (active) | – |
| C=C1c2c(Cl)ccc(O)c2C(O)=C2C(=O)[C@@]3(O)C(O)=C(C(N)=O)C(=O)[C@@H](N(C)C)[C@@H]3[C@@H](O)[C@H]12 | – | -20.1 |
| CCCCCCNC(=O)n1cc(F)c(=O)[nH]c1=O | – | -9.95 |
| Cc1nnc2n1-c1sc(CCc3ccc(CC(C)C)cc3)cc1C(c1ccccc1Cl)=NC2C (configuration not stated) | – | -18.8 |
| CC[C@@H]([C@H](C)O)n1ncn(-c2ccc(N3CCN(c4ccc(OC[C@@H]5CO[C@@](Cn6cncn6)(c6ccc(F)cc6F)C5)cc4)CC3)cc2)c1=O | – | -5.11 |
| N=C(N)c1ccc(OCCCCCOc2ccc(C(=N)N)cc2)cc1 | – | -28.4 |
| CC(=O)OCC1=C(C(=O)O)N2C(=O)[C@@H](NC(=O)Cc3cccs3)[C@H]2SC1 | – | 0 |
| Cc1cc(C(C#N)c2ccc(Cl)cc2)c(Cl)cc1NC(=O)c1cc(I)cc(I)c1O (configuration not stated) | – | -19.4 |
| COc1cc(N)c(Cl)cc1C(=O)NC1CCN(CCCOc2ccc(F)cc2)CC1OC (configuration not stated) | – | -20 |
| CCCN1C[C@H](C)[C@@H](O)[C@](C)(O)[C@@H](CC)OC(=O)[C@H](C)[C@@H](O[C@H]2C[C@@](C)(OC)[C@@H](O)[C@H](C)O2)C(C)[C@@H](O[C@@H]2O[C@H](C)C[C@H](N(C)C)[C@H]2O)[C@](C)(O)C[C@H]1C (some centres not stated) | – | -7.32 |
